In PubChem BioAssay (EPA / NIEHS) one finds outcome and AC50 data, which are given here for 24 compounds.

Each structure is given as a SMILES string. Values joined by “and” are separate entries in the source; they are usually repeats but may differ in a detail not shown here. Identical values can stand only once. Active and inactive are the calls of the source. How the source made its calls: active means hit-call score of the fitted dose curve at least 0.9, where 1 is the maximum; inactive means score below 0.9.

The nature of the assay: CCTE_Shafer_MEA_dev_burst_duration_mean: CCTE's Neural Network Formation Assay for Mean Burst Duration, Shafer Lab (AID 2284045).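 On AC50: curve fitted for loss meaning shorter burst duration than DMSO.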 The method, then:
CCTE_Shafer_MEA_dev assay is conducted using Axion Biosystems 48 well microelectrode array (MEA) plates and Maestro recording system. Each well of the MEA plate contains a grid of 16 microelectrodes embedded in the culture surface. Electrically active cells, such as neurons, can be cultured over the electrodes, and electrical activity in these cells can be recorded extracellularly. The spontaneous firing of neurons is captured from each electrode on a microsecond timescale providing both temporally and spatially precise data. […] The CCTE_Shafer_MEA_dev assay uses primary cultures of rat cortical neurons. Recordings are made on days post-plating 5, 7, 9 and 12. As these cultures mature over time, neural networks develop functional activity and form cohesive networks in which electrical activity can be highly coordinated. CCTE_Shafer_MEA_dev_burst_duration_mean is 1 of 19 assay components of the CCTE_Shafer_MEA_dev assay. It measures the average time interval from the first spike (action potential firing) to the last spike in a singe-electrode burst (temporally-clustered group of spikes) during a recording in a microelectrode array (MEA) using Axion Biosystems Maestro 768 channel amplifier with the AxIS adaptive spike detector. The mean burst duration is averaged across the actively bursting electrodes to report a well-mean value. To collapse across multiple recordings made on days post-plating 5, 7, 9 and 12, the trapezoidal area-under-the-curve of the component is calculated.Data from the assay component CCTE_Shafer_MEA_dev_burst_duration_mean was analyzed into 1 assay endpoint. This assay endpoint, CCTE_Shafer_MEA_dev_burst_duration_mean, was analyzed in the negative analysis fitting direction relative to DMSO as the negative control and baseline of activity. Using a type of functional reporter, gain or loss-of-signal activity can be used to understand electrical activity.
On the day prior to culture, each well was coated thoroughly with 150 uL of 0.05% polyethyleneimine (PEI, Sigma Cat P3143) in 50 mM HEPES (Sigma Cat H7523) at a pH of 8. The plate was incubated at 37C for one hour. PEI was rinsed out with 500 uL of sterile water three times. Plates were stored at 4C until the day of culture. This culture was plated at a seeding density of 1.5 x 10^5 cells/well on a 48-well MEA plate, prepared as described above. Cells were administered via a 25 uL media/laminin ([…]; Sigma Cat L2020-1MG) drop directly onto the microelectrode array, as adding the cells with the laminin results in better attachment than pre-coating with laminin. After 2 hours, an additional 475 uL of cortical media was added and the cells returned to the incubator. Exposure starts at day 0 of plating and is continued over twelve days of network development until the experiment is terminated. Cells are fed with fresh medium on DIV 5 and 9, following the recordings on those days. The entire volume of media in the well is exchanged and any vehicle or compound treatment is renewed. Complete details are found in OP-NHEERL/ISTD/SBB/TJS/2015-03-r0 (available on request, email shafer.tim@epa.gov). Measurement of the electrical activity is non-invasive, and recordings can be made from the same plate over multiple different days of the culture. In cortical neurons, this allows for the measurement of extracellular action potentials over the period during which networks form in the MEA plate.
With `CCSC(=O)N1CCCCCC1`, the outcome was inactive.
Regarding `CCCN(CC)CC1COC2(CCC(C(C)(C)C)CC2)O1` (centres undefined), the AC50 was 157 nM (active).
With `CC(C)(C)C(=O)C(Oc1ccc(Cl)cc1)n1cncn1` (centres undefined), the compound was called inactive.
Still for that read-out and setting: for `COP(=O)(OC)O/C(C)=C/C(=O)N(C)C` the value was “inactive”; for `CCOP(=O)(OCC)Oc1nc(Cl)c(Cl)cc1Cl`, “inactive”.
In the case of `CCOC(=O)C(C)OC(=O)c1cc(Oc2ccc(C(F)(F)F)cc2Cl)ccc1[N+](=O)[O-]` (centres undefined), the compound was classed as inactive.
Still for that read-out and setting: for `CC1(C)C(C(=O)OC(C#N)c2cccc(Oc3ccccc3)c2)C1(C)C` (centres undefined) the value was “inactive”.
`COP(=S)(OC)SCn1nnc2ccccc2c1=O`: the result was inactive.
Same read-out and setting: then `CC1(C)C(C=C(Cl)Cl)C1C(=O)OC(C#N)c1cccc(Oc2ccccc2)c1` (centres undefined), with “inactive”; and `CS(=O)(=O)c1cc(C(F)(F)F)ccc1C(=O)c1cnoc1C1CC1`, with “inactive”.
For the compound `Cc1c(COC(=O)[C@@H]2[C@H](/C=C(\Cl)C(F)(F)F)C2(C)C)cccc1-c1ccccc1`, the AC50 was 2.29 µM (active) and 1.75 µM (active).
`O=C(Nc1ccccc1-c1ccc(Cl)cc1)c1cccnc1Cl`: the compound was classed as inactive.
On the same count and under the same terms, then `N#CN=C1SCCN1Cc1ccc(Cl)nc1`, with “inactive”.
Still for that read-out and setting: for `CNC(=O)Oc1cccc2ccccc12` the value was “inactive”.
Regarding `CO/N=C(/C1=NOCCO1)c1ccccc1Oc1ncnc(Oc2ccccc2Cl)c1F`, the AC50 is 1.23 µM (active) and 858 nM (active).
As to `O=C1C2CC=CCC2C(=O)N1SC(Cl)(Cl)Cl` (centres undefined), the outcome was inactive.
On the same count and under the same terms, for `CC(C)=CC1C(C(=O)OCc2coc(Cc3ccccc3)c2)C1(C)C` (centres undefined) the value was “inactive”; for `CS(=O)(=O)c1ccc(C(=O)C2C(=O)CCCC2=O)c([N+](=O)[O-])c1`, “inactive”.
In the case of `C=C(C)CN(CC)c1c([N+](=O)[O-])cc(C(F)(F)F)cc1[N+](=O)[O-]`, the compound was classed as inactive.
On the same count and under the same terms, then `CCNC(=O)NC(=O)C(C#N)=NOC`, with “inactive”; and `COC(=O)N(C(=O)N1CO[C@@]2(C(=O)OC)Cc3cc(Cl)ccc3C2=N1)c1ccc(OC(F)(F)F)cc1`, with “inactive”.
The same measure, in the same setting: for `CCN(CC)c1nc(C)cc(OP(=S)(OC)OC)n1` the value was “inactive”.
Same read-out and setting: for `CN/C(=N\[N+](=O)[O-])NCc1cnc(Cl)s1` the value was “inactive”.
`COP(=S)(OC)Oc1ccc([N+](=O)[O-])c(C)c1`: the compound was classed as inactive.

The AC50 is the midpoint of the concentration-response curve, whichever way the signal moves.
